The target in assay [1] is Bile acid receptor (Homo sapiens) (UniProt Q96RI1). Briefly: qHTS assay for small molecule agonists of farnesoid X receptor signaling (AID 588527; calls by dose curve;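 note: 0% = vehicle basal and 100% = reference agonist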). Particulars: HEK293T FXR-UAS-bla, beta-lactamase ratio, 16 h; activation: stronger effect = higher value. In a few lines: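 Quantitative HTS used FXR-UAS-bla HEK293T cells with 16 h compound incubation at 37 C. EC50 values came from concentration-response curves normalized to chenodeoxycholic acid.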
(In qHTS, concentration-response curves come from the screen itself.)

The nature of assay [2]: Cell Viability - Jurkat (AID 426;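 active = dose-dependent loss of cell ATP signal giving a full or clear fitted curve, ranked by lower potency value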; note: potency is the fitted concentration of half-maximal effect). Particulars: qHTS. A digest of the protocol: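 Jurkat (clone E6-1, human T-cell leukemia) cells, 5000/well in complete medium, were exposed to compound for 40 hr at 37 °C. Viability was read as intracellular ATP by CellTiter-Glo luminescence; AC50 came from Hill fits of concentration-response data.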
Assay [3] can be described thus: Cell Viability - H-4-II-E (AID 543). Note: % is set by controls: 0 for no effect and ±100 for the full control effect; nearly all actives have a fitted effect of over 35% in size. The conditions noted are these: H-4-II-E rat hepatoma viability; series mostly up to 92.2 µM. A digest of the protocol: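 Rat hepatoma H-4-II-E cells (1500/well) were plated, incubated 5 hr at 37 °C, then exposed to compounds for 40 hr at 37 °C. Cellular ATP was read by CellTiter-Glo luminescence; AC50 came from Hill-equation fits of concentration-response data.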

Assay [4] in a line: Cell Viability - SH-SY5Y (AID 544).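 Note: 0% = DMSO alone and -100% = 100 µM tamoxifen; nearly all actives have a fitted effect of over 55% in size.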 Particulars: SH-SY5Y neuroblastoma cell viability; series mostly up to 92.2 µM. A digest of the protocol:
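Human neuroblastoma SH-SY5Y cells (1500/well) in complete medium were exposed to compounds for 40 hr at 37 °C; intracellular ATP was then quantified by CellTiter-Glo luminescence after 20 min at room temperature. AC50 came from Hill-equation concentration-response fits.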

Assay [5] in a line: Cell Viability - LYMP2-018 (AID 985).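 Note: compound exposure lasted 24 hr at 37 °C; plate controls were DMSO only for no effect and tetraoctylammonium bromide at 92 µM for full effect; nearly all actives have a fitted effect of over 50% in size.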 Particulars: LYMP2-018 lymphoblastoid cells, viability (qHTS); series mostly up to 92.2 µM. A digest of the protocol:
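Human lymphoblastoid cells (2500/well) were pre-incubated 5 hr at 37 C, then exposed to compounds for 24 hr at 37 C in complete medium. Viability was read as intracellular ATP by CellTiter-Glo luminescence; AC50 values came from Hill-equation fits.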

Assay [6] is described as follows: Cell Viability - LYMP2-020 (AID 986).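 Note: plate controls were DMSO only for no effect and tetraoctylammonium bromide at 92 µM for full effect; nearly all actives have a fitted effect of over 55% in size.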 Particulars: series mostly up to 92.2 µM. In a few lines:
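Human lymphoblastoid cells, 2500/well, were pre-incubated 5 hr at 37 C, then exposed to compounds for 24 hr at 37 C in complete medium. Intracellular ATP was read by CellTiter-Glo luminescence, and AC50 was derived by Hill fitting of concentration-response data.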

Assay [7] in a line: Cell Viability - LYMP2-024 (AID 988).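 Note: plate controls were DMSO only for no effect and 92 µM tetraoctylammonium bromide for full effect; nearly all actives have a fitted effect of over 60% in size.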 The conditions noted are these: LYMP2-024 lymphoblastoid cell viability; series mostly up to 92.2 µM. In a few lines:
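Human lymphoblastoid cells (2500/well) in complete medium were preincubated 5 hr at 37 C, then exposed to compounds for 24 hr at 37 C. Intracellular ATP was read by CellTiter-Glo luminescence; AC50 from Hill-equation fits of concentration-response data.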

A short description of assay [8]: Cell Viability - LYMP1-002 - Assay at 40 hr (AID 994).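 Note: 0% = DMSO only and full inhibition = 92 µM tetraoctylammonium bromide; nearly all actives have a fitted effect of over 60% in size.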 Particulars: LYMP1-002 lymphoblastoid cell viability; series mostly up to 92.2 µM. In a few lines:
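Human lymphoblastoid cells, 2500/well in complete medium, were preincubated 5 hr at 37 C, then exposed to compounds for 40 hr at 37 C. Intracellular ATP was read by CellTiter-Glo luminescence after 30 min at room temperature; AC50 from Hill-equation fits.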

The target in assay [9] is Glucocorticoid receptor (Homo sapiens) (UniProt P04150). In words: qHTS assay for small molecule antagonists of glucocorticoid receptor signaling (AID 588533; active = well fitted inhibition curve with a large enough effect in the signal ratio, with a control signal flat, not every such curve was filed as active; the % refers to the signal ratio;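 note: cells stimulated with 2 nM dexamethasone as agonist; % is set by controls: 0 for no effect and ±100 for the full control effect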). Particulars: HeLa MMTV-bla, GRE beta-lactamase ratio, antagonist mode, 18 h; series mostly up to 76.8 µM. A digest of the protocol: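 Antagonist-mode qHTS: compound titrations added to GRE-bla HeLa cells, then dexamethasone 2 nM final; 18 h, 37 C. CCF4 FRET fluorescence normalized to dexamethasone and DMSO; IC50 from Hill fit.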

The nature of assay [10]: qHTS assay for small molecule antagonists of peroxisome proliferator-activated receptor delta signaling (AID 588535; active = well fitted inhibition curve with a large enough effect in the signal ratio, with a control signal flat, not every such curve was filed as active; the % refers to the signal ratio;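 for max response: cells co-treated with a PPAR-delta agonist as stimulator during compound exposure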). The conditions noted are these: HEK293T PPARd-UAS-bla, beta-lactamase FRET ratio, 18 h; 460 nm channel. A digest of the protocol:
(§1)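 Cell-based beta-lactamase assay in antagonist mode: 4000 HEK293T PPAR-delta-UAS-bla cells per well, 5 hr preincubation then 18 hr compound incubation at 37 C. IC50 obtained by Hill equation fitting.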

The target of assay [11] is Peroxisome proliferator-activated receptor delta (Homo sapiens) (UniProt Q03181). Described as above. The conditions noted are these: HEK293T PPARd-UAS-bla, beta-lactamase FRET ratio, 18 h; series mostly up to 76.7 µM. In a few lines:
as §1

The target of assay [12] is Vitamin D3 receptor (Homo sapiens) (UniProt P11473). Briefly: qHTS assay for small molecule antagonists of vitamin D receptor signaling (AID 588541; calls by dose curve;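 note: receptor activated by calcitriol during compound treatment; % is set by controls: 0 for no effect and ±100 for the full control effect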). The conditions noted are these: HEK293T VDR-UAS-bla, beta-lactamase ratio, antagonist mode; series mostly up to 76.7 µM. A digest of the protocol:
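Antagonist-mode beta-lactamase reporter assay: HEK293T VDR-UAS-bla cells were exposed to titrated compound alongside 1-alpha,25-dihydroxyvitamin D3 at 3 nM final for 16 h. Values were normalized to the 50 nM agonist control and DMSO basal, with IC50 and efficacy from Hill equation fits.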

Assay [13] shares this target. In words: qHTS assay for small molecule agonists of vitamin D receptor signaling (AID 588543; calls by dose curve;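 note: 0% = DMSO basal and 100% = reference agonist control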). The conditions noted are these: HEK293T VDR-UAS-bla, beta-lactamase ratio, 16 h; series mostly up to 76.8 µM. A digest of the protocol:
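Measured: β-lactamase reporter activity (CCF4, 405 nm excitation, 460/530 nm emission) in HEK293T VDR-UAS-bla cells after 16 h compound exposure at 37 °C. Normalization against 50 nM 1α,25-dihydroxyvitamin D3 and DMSO; Hill-fit EC50.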

Assay [14] can be described thus: qHTS assay for environmental chemicals that activate the Aryl hydrocarbon Receptor (AhR) signaling pathway (AID 651777). Note: % of control where 0% means no effect; nearly all actives have a fitted effect of over 15% in size. Particulars: 1A2-DRE human hepatoma cells, luciferase, 24 h; activation: stronger effect = higher value. A digest of the protocol: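 Measured luciferase activity, read 30 min after One-Glo addition at room temperature, from human hepatoma cells bearing a dioxin response element–CYP1A2 promoter reporter and exposed to compound for 24 hr at 37 C.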

Assay [15] addresses M-phase phosphoprotein 8 (Homo sapiens) (UniProt Q99549). Briefly: qHTS Validation Assay for Inhibitors for MPP8 Chromodomain Interactions with Methylated Histone Tails (AID 488949). Note: nearly all actives have a fitted effect of over 55% in size. Note: potency is the fitted concentration of half-maximal effect. The conditions noted are these: AlphaScreen MPP8 binding to H3K9me3 peptide; series mostly up to 114 µM. A digest of the protocol:
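Chemiluminescent proximity assay: histidine-tag capture via nickel acceptor beads, biotin peptide via streptavidin donor beads. Protein and peptide each at 50 nM, pH 7.4, with 30 min incubations at room temperature for complex formation, compound exposure and bead binding.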

Assay [16] can be described thus: Nrf2 qHTS screen for inhibitors: Validation (AID 493153; active = well fitted inhibition curve with a large enough effect in the main read-out, with a control signal flat, not every such curve was filed as active; note: potency is the fitted concentration of half-maximal effect). Particulars: A549 ARE-Fluc reporter, 18-24 h; Potency: luciferase luminescence; viability change: measured here: cytotoxicity max response; luciferase luminescence, at 46.1 µM (top of the series). A digest of the protocol: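 A549 cells carrying an ARE-driven firefly luciferase reporter, in 5% FBS OPTI-MEM, were treated with compounds in concentration-response for 18-24 h at 37°C. Viability was read by CellTiter-Fluor fluorescence, then Nrf2 activity by luciferase luminescence.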

In assay [17] the target is Thyroid hormone receptor beta (Homo sapiens) (UniProt P10828). Briefly: qHTS assay for small molecule agonists of thyroid hormone receptor beta signaling (AID 588545; calls by dose curve). Particulars: TR-UAS-bla GripTite HEK 293, beta-lactamase ratio, agonist mode, 18 h; series mostly up to 76.7 µM. In a few lines:
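Cells (2500/well) were seeded, incubated 4 hrs at 37 C, dosed with a compound series, incubated 18 hrs, loaded with CCF4 dye for 2 hrs at RT, then read for fluorescence. Data were scaled between DMSO (0%) and 10 nM T3 (100%).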

Assay [18] shares this target. Briefly: qHTS assay for small molecule antagonists of thyroid hormone receptor beta signaling (AID 588547; active = well fitted inhibition curve with a large enough effect in the signal ratio, with a control signal flat, not every such curve was filed as active; the % refers to the signal ratio;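 note: cells stimulated with 0.4 nM T3 agonist during compound exposure; % is set by controls: 0 for no effect and ±100 for the full control effect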). Particulars: TR-UAS-bla HEK293, beta-lactamase ratio, antagonist mode, 18 h. A digest of the protocol: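 Inhibition of T3-driven (0.4nM final) beta-lactamase reporter activity was measured over 0.59 nM to 92 uM compound after 18 h at 37 C. The cells were GripTite HEK293 TR-UAS-bla in charcoal/dextran-stripped serum, with CCF4 ratio read-out and IC50 from Hill fits.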

A short description of assay [19]: qHTS assay for small molecule activators of the p53 signaling pathway (AID 651743; active = well fitted activation curve with a large enough effect in the signal ratio, not every such curve was filed as active; the % refers to the signal ratio; note: % of control where 0% means no effect). Particulars: HCT-116 p53RE-bla, beta-lactamase FRET ratio, 16 h; activation: stronger effect = higher value. A digest of the protocol: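 Screen for p53 pathway agonists uses stably transfected p53RE-bla HCT-116 cells, 4,000 per well, treated 16 h at 37 C with compounds in DMSO.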
For assay [20], the target named is Peroxisome proliferator-activated receptor delta (Homo sapiens) (UniProt Q03181). In words: qHTS assay for small molecule agonists of peroxisome proliferator-activated receptor delta signaling (AID 588534; calls by dose curve;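 note: 0% = DMSO basal wells and 100% = positive control agonist at 10 µM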). Particulars: HEK293T PPARdelta-UAS-bla, beta-lactamase ratio, 18 h; series mostly up to 76.7 µM. In a few lines: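 Cell-based beta-lactamase reporter assay run in agonist mode: cells seeded and incubated 5 hrs at 37 C, compounds added and incubated 18 hrs at 37 C. CCF4 dye fluorescence read after 2 hrs at RT; EC50 and efficacy from Hill fits.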

“And” between values parts separate entries of the source, which are not always exact repeats. Equal values may be shown once. Inconclusive results are not listed. The source holds several records for some structures; these can differ, active in one and inactive in another. The source made the active and inactive calls. Unless noted, calls come from the whole dose curve; as a rule, active = well fitted curve in the direction sought with a large enough effect; inconclusive = small, poorly fitted or top-dose-only effect, or another doubt; inactive = no such curve, though single readings can be large; an effect the other way counts as inactive or inconclusive.

Sequence of Vitamin D3 receptor (Homo sapiens) (P11473 whole entry, looked up): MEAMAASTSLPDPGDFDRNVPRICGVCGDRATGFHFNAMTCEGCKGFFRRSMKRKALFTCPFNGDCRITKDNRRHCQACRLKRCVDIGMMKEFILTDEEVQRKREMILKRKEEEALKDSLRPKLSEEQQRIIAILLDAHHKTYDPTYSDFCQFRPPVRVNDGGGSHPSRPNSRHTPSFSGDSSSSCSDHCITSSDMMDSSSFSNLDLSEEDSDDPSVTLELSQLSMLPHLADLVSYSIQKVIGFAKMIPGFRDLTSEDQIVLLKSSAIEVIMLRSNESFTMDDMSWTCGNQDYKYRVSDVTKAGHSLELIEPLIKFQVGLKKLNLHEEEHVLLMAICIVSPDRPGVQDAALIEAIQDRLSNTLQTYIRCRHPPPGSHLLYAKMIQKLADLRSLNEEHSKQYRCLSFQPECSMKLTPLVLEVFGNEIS
Sequence of Bile acid receptor (Homo sapiens) (Q96RI1 whole entry, looked up): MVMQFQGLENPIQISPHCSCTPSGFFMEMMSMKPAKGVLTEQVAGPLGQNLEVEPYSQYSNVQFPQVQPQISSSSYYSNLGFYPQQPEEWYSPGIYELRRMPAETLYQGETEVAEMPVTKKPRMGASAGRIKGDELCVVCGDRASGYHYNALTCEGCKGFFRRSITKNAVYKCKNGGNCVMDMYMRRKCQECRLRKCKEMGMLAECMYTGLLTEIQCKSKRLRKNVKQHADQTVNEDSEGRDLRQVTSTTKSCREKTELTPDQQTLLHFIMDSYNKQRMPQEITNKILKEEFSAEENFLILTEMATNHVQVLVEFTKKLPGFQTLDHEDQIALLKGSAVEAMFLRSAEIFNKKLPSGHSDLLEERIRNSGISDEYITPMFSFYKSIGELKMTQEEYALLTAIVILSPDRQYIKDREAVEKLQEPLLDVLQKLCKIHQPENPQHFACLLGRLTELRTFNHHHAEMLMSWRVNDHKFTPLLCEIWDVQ
Sequence of M-phase phosphoprotein 8 (Homo sapiens) (Q99549 whole entry, looked up): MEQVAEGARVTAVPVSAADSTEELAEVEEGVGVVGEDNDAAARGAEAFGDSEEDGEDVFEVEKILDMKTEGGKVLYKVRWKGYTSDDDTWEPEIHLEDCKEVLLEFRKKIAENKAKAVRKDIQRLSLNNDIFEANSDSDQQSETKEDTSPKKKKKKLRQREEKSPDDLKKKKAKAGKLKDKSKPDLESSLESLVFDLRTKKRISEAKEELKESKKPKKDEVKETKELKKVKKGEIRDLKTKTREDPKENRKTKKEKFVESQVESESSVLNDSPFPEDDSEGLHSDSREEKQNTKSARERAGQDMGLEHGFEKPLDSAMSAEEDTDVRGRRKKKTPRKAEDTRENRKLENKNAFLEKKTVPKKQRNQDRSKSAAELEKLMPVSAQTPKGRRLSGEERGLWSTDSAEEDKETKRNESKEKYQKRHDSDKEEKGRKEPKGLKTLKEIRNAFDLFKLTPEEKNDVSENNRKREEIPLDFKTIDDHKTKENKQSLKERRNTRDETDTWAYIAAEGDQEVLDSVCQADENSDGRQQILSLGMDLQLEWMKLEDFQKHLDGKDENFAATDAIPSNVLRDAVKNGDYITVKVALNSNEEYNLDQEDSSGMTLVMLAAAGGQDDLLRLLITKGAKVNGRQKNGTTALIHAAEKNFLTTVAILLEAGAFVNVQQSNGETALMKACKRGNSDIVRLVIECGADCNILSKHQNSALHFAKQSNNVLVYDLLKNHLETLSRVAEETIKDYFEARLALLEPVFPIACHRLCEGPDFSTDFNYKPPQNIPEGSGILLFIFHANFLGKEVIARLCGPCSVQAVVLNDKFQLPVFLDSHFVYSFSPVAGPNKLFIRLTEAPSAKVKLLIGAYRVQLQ
Sequence of Glucocorticoid receptor (Homo sapiens) (P04150 whole entry, looked up): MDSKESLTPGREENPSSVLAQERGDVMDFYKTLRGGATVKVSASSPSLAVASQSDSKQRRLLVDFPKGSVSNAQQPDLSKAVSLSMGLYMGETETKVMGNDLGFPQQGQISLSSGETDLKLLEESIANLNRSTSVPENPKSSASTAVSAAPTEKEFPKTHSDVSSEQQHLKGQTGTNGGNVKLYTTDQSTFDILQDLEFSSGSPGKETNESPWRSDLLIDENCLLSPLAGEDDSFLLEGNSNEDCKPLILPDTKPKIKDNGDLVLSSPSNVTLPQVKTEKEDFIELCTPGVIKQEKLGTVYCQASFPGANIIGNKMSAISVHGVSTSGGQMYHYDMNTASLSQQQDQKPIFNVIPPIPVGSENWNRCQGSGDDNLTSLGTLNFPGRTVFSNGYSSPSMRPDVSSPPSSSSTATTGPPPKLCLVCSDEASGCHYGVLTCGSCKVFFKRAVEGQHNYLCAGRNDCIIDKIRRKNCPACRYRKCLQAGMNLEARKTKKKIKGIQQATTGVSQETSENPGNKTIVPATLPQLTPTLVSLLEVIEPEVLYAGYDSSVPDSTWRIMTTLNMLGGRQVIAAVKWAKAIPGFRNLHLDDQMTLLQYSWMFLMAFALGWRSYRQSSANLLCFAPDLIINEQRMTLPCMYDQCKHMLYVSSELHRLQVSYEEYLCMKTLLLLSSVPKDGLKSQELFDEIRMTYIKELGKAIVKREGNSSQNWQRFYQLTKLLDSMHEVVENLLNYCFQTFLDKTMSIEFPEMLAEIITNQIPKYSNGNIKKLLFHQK
Sequence of Thyroid hormone receptor beta (Homo sapiens) (P10828 whole entry, looked up): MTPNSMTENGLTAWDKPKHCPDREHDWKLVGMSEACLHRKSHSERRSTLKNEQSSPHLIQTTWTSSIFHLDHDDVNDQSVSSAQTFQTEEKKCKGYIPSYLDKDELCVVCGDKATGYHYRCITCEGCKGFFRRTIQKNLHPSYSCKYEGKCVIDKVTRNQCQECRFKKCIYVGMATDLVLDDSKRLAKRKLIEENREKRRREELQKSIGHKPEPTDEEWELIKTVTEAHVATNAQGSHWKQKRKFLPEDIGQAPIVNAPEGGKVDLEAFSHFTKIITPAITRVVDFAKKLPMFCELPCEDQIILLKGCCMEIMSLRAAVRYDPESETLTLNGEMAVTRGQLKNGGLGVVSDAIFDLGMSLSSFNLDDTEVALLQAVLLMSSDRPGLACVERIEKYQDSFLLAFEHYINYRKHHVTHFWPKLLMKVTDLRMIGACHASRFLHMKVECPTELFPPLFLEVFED
Sequence of Peroxisome proliferator-activated receptor delta (Homo sapiens) (Q03181 whole entry, looked up): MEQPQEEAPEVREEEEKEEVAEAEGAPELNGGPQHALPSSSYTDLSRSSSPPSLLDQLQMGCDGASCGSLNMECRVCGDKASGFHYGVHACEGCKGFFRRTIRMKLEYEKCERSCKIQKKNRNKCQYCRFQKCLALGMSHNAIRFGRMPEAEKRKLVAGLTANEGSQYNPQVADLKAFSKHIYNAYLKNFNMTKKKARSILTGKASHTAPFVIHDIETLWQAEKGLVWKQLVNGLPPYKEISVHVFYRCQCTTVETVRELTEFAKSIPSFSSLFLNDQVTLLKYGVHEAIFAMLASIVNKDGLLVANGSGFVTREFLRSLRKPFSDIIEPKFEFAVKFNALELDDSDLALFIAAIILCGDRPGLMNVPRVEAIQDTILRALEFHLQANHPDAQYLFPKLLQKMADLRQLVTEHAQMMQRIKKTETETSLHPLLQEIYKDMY

Consider `CC(=O)C(C)=O`, for which the activation in assay [1] was 0.539% (inactive).

As for `CC(=O)/C=C/c1ccccc1`, the Potency in [2] was > 92 µM (inactive). Moreover, the molecule was called inactive in assay [3], in assay [4], in assay [5], in assay [6], in assay [7] and in assay [11]. Moreover, the outcome in [12] was inactive. In addition, the Potency entry in [8], in [9] and in [13] was “inactive” each time. Besides, in assay [10], the max response amounted to 11.6%. Moreover, in assay [14], the activation is -0.449% (inactive).

Turning to `Brc1c(Br)c(Br)c2n[nH]nc2c1Br`, the Potency result in [15] was “inactive”. Further, in assay [16], the Potency was 18.4 µM (active) and the viability change is -14.6%.

Consider `COC1=CC(=O)OC(CCc2ccc3c(c2)OCO3)C1` (stereo not drawn), for which the Potency entry in assay [17] was “inactive”. In addition, in assay [18], the activity change % (negative = inhibition) was -2% (inactive). Besides, the values for the activation in assay [19] and in assay [14] were -6.75% (inactive) and 9.51% (inactive), respectively.

For `c1ccc(Nc2ccc3ccccc3c2)cc1`, the molecule was classed as inactive in assay [5], in [6], in [7] and in assay [11]. For the same molecule, the Potency result in [8], in [9], in [20] and in assay [17] was “inactive” in each case. The activation in assay [1] is 5.18% (inactive) and -0.414% (inactive); in assay [19], -2.23% (inactive) and -2.96% (inactive). Further, in assay [10], the max response was 41.7% and -2.21%. Moreover, the activity change % (negative = inhibition) in assay [18] was -6.28% (inactive).

For the molecule `CCOC(=O)c1ccccc1N`, the Potency in assay [2] is > 92 µM (inactive). In addition, the outcome in assay [3], in assay [4], in assay [5], in assay [6], in assay [7] and in [12] was inactive. In addition, the Potency result in [8], in assay [9], in assay [20], in assay [13] and in assay [17] was “inactive” throughout. The activation is -0.579% (inactive) in assay [1] and 1.49% (inactive) in [14]. Also, the activity change % (negative = inhibition) in assay [18] was 5.04% (inactive).

Regarding `Nc1nc2[nH]c(=O)cnc2c(=O)[nH]1`, in assay [16], the Potency entry was “inactive” and the viability change was -3.53%.

Take `O=c1oc(Cl)c(Cl)c2ccccc12`: the Potency in assay [15] was 25.1 µM (active) and inactive.

With `COc1ccc2c(c1)CCC1C2CC[C@@]2(C)C1CC[C@@H]2NCCCCCCN1C(=O)C=CC1=O` (stereo partly drawn), the Potency result in assay [15] was “inactive”.

`c1ccc2c(c1)-c1cccc3cccc-2c13`: in assay [2], the Potency was > 92 µM (inactive). Also, the outcome in assay [3], in assay [4], in [5], in assay [6], in assay [7] and in assay [11] was inactive. The result in [12] was inactive. Further, the Potency entry in [8], in assay [20], in assay [13] and in [17] was “inactive” throughout. In assay [10], the max response was found to be 27.3%. The activity change % (negative = inhibition) in [18] is 3.57% (inactive). In addition, the activation in assay [19] is 5.47% (inactive) and -0.395% (inactive).

As to `Oc1ccccc1Cl`, the Potency in assay [2] was > 92 µM (inactive). In addition, the molecule was called inactive in [3], in assay [4], in [5], in assay [6], in assay [7] and in assay [12]. In addition, the Potency result in [8], in assay [9], in assay [20], in assay [13] and in assay [17] was “inactive” throughout. Besides, in assay [18], the activity change % (negative = inhibition) was -7.68% (inactive). The activation in assay [19] is -5.71% (inactive); in [14], 0.249% (inactive).

As for `O=C(O)CNC(=O)C(CS)Cc1ccccc1` (stereo not drawn), the Potency result in assay [15] is “inactive”.

For the origin of these results see PubChem BioAssay (NCATS).
